PubChem BioAssay AID2322 (Broad Institute, 2010)
Out of some 27,000 compounds screened, about 120 (0.44%) were called active. What follows is part of a selection rich in actives, with near analogues and random picks from the rest. A number with no mark means an inactive call. Cut-off read from the data, not from the text of the source: active = inhibition above about 20%; inconclusive = no clear call, values can overlap the other calls; inactive = below that.

What follows are compounds tested against Serine/threonine-protein kinase 33 (Homo sapiens) (UniProt Q9BYT3) (assay: STK33 kinase inhibitors, primary screen, biochemical, luminescence, ADP-Glo, MBP substrate (AID 2322)). Conditions: at 12.5 µM, hits give high values.
Chain of Serine/threonine-protein kinase 33 (Homo sapiens) (Q9BYT3 whole entry, looked up): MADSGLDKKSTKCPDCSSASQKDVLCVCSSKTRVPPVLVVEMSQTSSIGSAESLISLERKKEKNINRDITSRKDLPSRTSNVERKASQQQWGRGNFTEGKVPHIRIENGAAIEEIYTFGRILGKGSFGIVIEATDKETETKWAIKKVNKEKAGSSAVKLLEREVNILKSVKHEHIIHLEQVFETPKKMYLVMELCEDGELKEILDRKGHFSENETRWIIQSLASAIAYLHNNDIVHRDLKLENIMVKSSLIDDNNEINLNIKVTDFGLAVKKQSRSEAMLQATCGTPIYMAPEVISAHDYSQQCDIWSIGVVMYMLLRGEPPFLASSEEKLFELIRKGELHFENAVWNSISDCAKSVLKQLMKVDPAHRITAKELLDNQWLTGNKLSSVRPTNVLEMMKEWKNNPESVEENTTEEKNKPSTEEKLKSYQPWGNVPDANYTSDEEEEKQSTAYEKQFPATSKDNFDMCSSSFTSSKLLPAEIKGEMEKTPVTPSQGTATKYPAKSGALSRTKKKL

Row | Structure (SMILES) | inhibition
1 | C=CCN1C(=O)[C@]2(O[C@H](CCn3cc(CCO)nn3)[C@@H]([Si](C)(C)c3ccc(OC)cc3)[C@@H]2C)c2cc(N3CCOC3=O)ccc21 | -0.0517%
2 | CN1CCN(S(=O)(=O)c2ccc(NC(=O)C3CC=CCC3C(=O)O)cc2)CC1 (stereo not drawn) | -6.02%
3 | COC(=O)c1cc(OC)c(OC)cc1NC(=O)COc1ccc(Cl)cc1 | -1.45%
4 | CC(=O)c1cccc(N(CC(=O)Nc2ccccc2C(F)(F)F)S(C)(=O)=O)c1 | 0.774%
5 | C[C@H]1CN([C@@H](C)CO)C(=O)CCCn2nncc2CO[C@H]1CN(C)Cc1ccc2c(c1)OCO2 | 5.15%
6 | COc1ccccc1NC(=O)c1c(NC(=O)c2cccnc2)sc(C)c1C | 4.55%
7 | O=C(CC(NC1CCCC1)C(=O)O)Nc1cccc(Cl)c1 (stereo not drawn) | -4.61%
8 | C[C@@H]1CN([C@@H](C)CO)C(=O)CCCn2cc(nn2)CO[C@@H]1CN(C)S(=O)(=O)c1cccc(F)c1 | -2.04%
9 | Cc1ccc(-c2nnc(SCC(=O)Nc3ccccc3OC(F)F)o2)cc1 | 2.8%
10 | C[C@@H]1CN([C@H](C)CO)C(=O)CCCn2nncc2CO[C@@H]1CN(C)S(=O)(=O)c1cccc(C#N)c1 | -5.23%
11 | Cc1nnc2sc(-c3cccc(NC(=O)C(C)Oc4ccc(Cl)cc4Cl)c3)nn12 (stereo not drawn) | 1.75%
12 | CS(=O)(=O)CCC(C(=O)N1CCOCC1)N1C(=O)c2ccc(Br)cc2C1=O (stereo not drawn) | -0.215%
13 | Cc1ccc(-c2nc(S(=O)(=O)c3ccc(Br)cc3)c(SCC(N)=O)o2)cc1 | 4.38%
14 | Cc1ccc(-c2nc3cc(NC(=O)COc4ccc([N+](=O)[O-])cc4)ccc3o2)cc1C | 0.362%
15 | CCOC(=O)C(C)Sc1ncnc2c1sc1nc(N3CCOCC3)c3c(c12)CC(C)(C)OC3 (stereo not drawn) | -0.767%
16 | C[C@@H]1CN([C@@H](C)CO)C(=O)Cc2cc(NC(=O)C3CCCCC3)ccc2O[C@@H]1CN(C)Cc1ccncc1 | 0.459%
17 | Cc1cc(Cl)ccc1NC(=O)CN(c1ccc(Cl)c(Cl)c1)S(C)(=O)=O | -1.61%
18 | S=c1cc(-c2ccccc2)oc(-c2ccccc2)c1 | 9.05%
19 | COC(=O)Nc1ccc(S(=O)(=O)N2CCCC(C(=O)Nc3ccc(N(C)C)cc3)C2)cc1 (stereo not drawn) | -2.4%
20 | O=C(NCc1ccco1)c1ccc2c(c1)C(=O)N(Cc1cccnc1)C2=O | -0.956%
21 | Cc1ccc(NC(=O)CSc2ncnc3sc(C)c(C)c23)cc1 | 5.19%
22 | O=C(Cn1ccc([N+](=O)[O-])n1)NCc1cccs1 | 4.56%
23 | C(=C\c1nn2c(C3COc4ccccc4O3)nnc2s1)/c1ccccc1 (stereo not drawn) | -1.1%
24 | CNC[C@H]1OCc2cnnn2CCCC(=O)N([C@H](C)CO)C[C@@H]1C | 2.08%
25 | O=C(NCCN1CCOCC1)C(=O)NCC1COc2ccccc2O1 (stereo not drawn) | 2.08%
26 | COc1ccccc1CC(=O)Nc1ccc(-c2nnc(-c3ccc(C)cc3)o2)cc1 | 6.73%

Row | Structure (SMILES) | inhibition
27 | CC1(C)CC[C@]2(C(=O)O)CC[C@]3(C)C(=CCC4[C@@]5(C)CC[C@H](OC6O[C@H](CO)[C@@H](O)[C@H](O[C@@H]7O[C@H](CO)[C@@H](O)[C@H](O)[C@H]7O)[C@H]6O)C(C)(C)C5CC[C@]43C)[C@@H]2C1 (stereo partly drawn) | -3.3%
28 | O=C(COc1ccc2ccccc2c1Br)NCCN1CCOCC1 | 0.329%
29 | CCOC(=O)c1c(NC(=O)CSc2ncn[nH]2)sc2c1CCC2 | 3.47%
30 | CCc1ccccc1NC(=O)COc1cc(O)c2c(=O)cc(-c3ccccc3)oc2c1 | 6.95%
31 | O=C(Oc1ccccc1)c1cccc(COC(=O)c2cc3ccccc3oc2=O)c1 | -1.52%
32 | Cc1ccc(CN(C)C[C@H]2OCc3cn(nn3)CCCC(=O)N([C@@H](C)CO)C[C@H]2C)cc1 | 3.49%
33 | Cc1noc(C)c1S(=O)(=O)Nc1ccc2c(c1)CC(=O)N([C@H](C)CO)C[C@@H](C)[C@@H](CN(C)Cc1ccc(C(=O)O)cc1)O2 | 0.587%
34 | C=CCn1c(SCc2nc3ccccc3[nH]2)nnc1-c1cccc(C)c1 | -1.59%
35 | COc1ccc(NC(=O)CSc2nnc(-c3ccc(Br)cc3)n2C)cc1 | -2.11%
36 | COc1cc2c(cc1NC(=O)C1CCC(=O)N1S(=O)(=O)c1ccc(C)cc1)oc1ccccc12 (stereo not drawn) | -1.01%
37 | CC(C)c1ccc(OCC(O)Cn2cnc3ccccc32)cc1 (stereo not drawn) | 0.565%
38 | O=C(CCn1nc(-c2ccc(Cl)cc2)c2ccccc2c1=O)Nc1cccc(C(F)(F)F)c1 | 0.989%
39 | O=c1[nH]nc(-c2ccc(NCc3cccnc3)c([N+](=O)[O-])c2)c2ccccc12 | 0.832%
40 | O=C(CCn1cnc2ccccc2c1=O)Nc1cccc(C(F)(F)F)c1 | -2.03%
41 | CCn1c(SCC(=O)c2ccc(OC)cc2)nnc1-c1ccccc1F | -0.529%
42 | COC(=O)c1sccc1NC(=O)COc1cc(C)ccc1Cl | 6.51%
43 | O=C1O[C@@H](c2ccccc2)[C@@H](c2ccccc2)N2[C@@H](c3ccccc3OCCO)[C@]3(C(=O)Nc4ccc(C#CC5(O)CCCCCC5)cc43)[C@@H](C(=O)N3CCN(c4ncccn4)CC3)[C@H]12 | 10.1%
44 | Cc1cc(C)cc(NC(=O)CSc2nnc(-c3ccncc3)n2-c2ccccc2)c1 | -3.15%
45 | C[C@@H]1CN([C@H](C)CO)C(=O)Cc2cc(NC(=O)Nc3ccc4c(c3)OCO4)ccc2O[C@@H]1CN(C)C(=O)Nc1ccccc1 | 0.707%
46 | O=C(COc1ccc2oc3c(c2c1)CCCC3)Nc1cccnc1 | -2.38%
47 | O=C(CSc1nnc(-c2ccccc2Cl)n1-c1ccccc1)Nc1ccc([N+](=O)[O-])cc1 | 1.7%
48 | Cc1ccc(-n2c(SCC(=O)Nc3ccc(F)c(F)c3)nnc2-c2cnccn2)cc1 | -2.72%
49 | C[C@@H]1CCCCO[C@H](CN(C)C(=O)NC2CCCCC2)[C@@H](C)CN([C@H](C)CO)C(=O)c2cc(NS(=O)(=O)c3ccc(F)cc3)ccc2O1 | -0.501%
50 | Cc1ccc(S(=O)(=O)N(C)C[C@H]2Oc3ccc(NC(=O)Nc4cccc5ccccc45)cc3CC(=O)N([C@H](C)CO)C[C@H]2C)cc1 | 5.7%
51 | COc1cc(/C=C2\Oc3cc(O)cc(O)c3C2=O)ccc1O | 80.7% (active)
52 | CCOC(=O)c1c(NC(=O)C2(C)Cc3ccccc3C(=O)O2)sc2c1CCCC2 (stereo not drawn) | 0.582%

Row | Structure (SMILES) | inhibition
53 | COc1ccc(NC(=O)COc2cc(C)c(Br)c(C)c2)c([N+](=O)[O-])c1 | -1.64%
54 | Cc1noc(C)c1NC(=O)Nc1ccc2c(c1)C(=O)N([C@H](C)CO)C[C@H](C)[C@@H](CN(C)Cc1ccc3c(c1)OCO3)OCCCC[C@@H](C)O2 | -1.44%
55 | COC(=O)c1c(NC(=S)Nc2ccc(OC)cc2[N+](=O)[O-])sc2c1CCC(C)C2 (stereo not drawn) | -1.18%
56 | Cc1ccc(S(=O)(=O)N(C)CC(=O)Nc2cccc(F)c2)cc1 | -1.04%
57 | Cc1cccc(NC(=O)CSc2nnc3c4ccccc4nc(-c4ccccc4)n23)c1 | -2.64%
58 | Cc1cc(OCc2nc3ccccc3s2)ccc1NC(=O)c1cccc(F)c1 | 0.681%
59 | CN(CC(=O)Nc1ccc(Br)cc1)S(=O)(=O)c1ccc2ccccc2c1 | -0.268%
60 | O=C(NCCCn1ccnc1)c1cc2c(s1)CCCC2 | -4.73%
61 | CC(C)S(=O)(=O)NCC1CCN(Cc2cccc(OCCO)c2)CC1 | -4.57%
62 | COc1cc(OC)c(C2=NOC(C(=O)Nc3cccnc3)C2)cc1Cl (stereo not drawn) | -2.64%
63 | Cc1cc(C)cc(OCC(=O)Nc2cccc(-c3nnc(-c4ccccc4)o3)c2)c1 | 4.59%
64 | Cc1nc2ccccc2n1CC(O)COc1ccc(C2C=CCC2)cc1 (stereo not drawn) | -1.35%
65 | O=C(O)CCNS(=O)(=O)c1ccc2c(c1)OCCO2 | 1.73%
66 | CCOc1ccccc1NC(=O)C1C(C(=O)O)C2C=CC1C21CC1 (stereo not drawn) | -4.9%
67 | Cc1ccccc1OCC(=O)Nc1cc(-c2nc3ccccc3s2)c(Cl)cc1Cl | -0.293%
68 | O=C(c1cc([N+](=O)[O-])ccc1NCc1cccnc1)N1CCOCC1 | 0.472%
69 | O=S(=O)(c1ccc(F)cc1)c1nc(-c2ccccc2Cl)oc1NCc1ccco1 | 4.44%
70 | CS(=O)(=O)N(CC(=O)NC1CC1)c1ccc(Cl)c(C(F)(F)F)c1 | -1.46%
71 | Cc1ccc(NC(=O)CSc2nc3ccccc3s2)cc1[N+](=O)[O-] | 1.36%
72 | COc1c(O)cc2oc(-c3ccc(O)c(O)c3)cc(=O)c2c1O | 39.8% (active)
73 | C[C@H](CO)N1C[C@H](C)[C@H](CN(C)S(=O)(=O)c2cccc(F)c2)OCc2cnnn2CCCC1=O | 1.75%
74 | CN(CC(=O)Nc1c(F)cccc1F)S(=O)(=O)c1ccc(Cl)cc1 | 0.176%
75 | O=C(CSc1nc2ccccc2s1)c1cc2ccccc2oc1=O | -1.09%
76 | Cn1c(=O)c2c(nc(SCC(=O)NC(C)(C)C)n2Cc2ccccc2F)n(C)c1=O | -1.84%
77 | C[C@@H]1CN([C@@H](C)CO)C(=O)CCCn2cc(nn2)CO[C@@H]1CN(C)S(=O)(=O)c1ccccc1C#N | -7.04%
78 | CC(C)CN1C(=O)[C@@]2(Cc3ccccc31)c1ccccc1C(=O)N(C1CCCCC1)[C@H]2c1ccc(CO)cc1 | -0.707%
